Screens as filed in PubChem.
Sampled rows, rich in hits. Any-hit rate of the full collection: about 1.8%.
HEK293 tox – cytotoxicity counter-screen for GLP-1 receptor inverse agonists. HEK293 cAMP-luciferase reporter cells, luminescence, 24 h. 410,000 compounds, 0.13% hits. AID 624418. Potency, µM (series often up to 38.3 µM), for the others: at the highest dose activity change, negative = inhibition, usual class: inhibitors;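 further: loss of luciferase light is scored as toxicity; potency means the concentration at half of the fitted maximal effect; on the % scale 0 is the no-effect control and ±100 the full control effect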
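Quantitative HTS format, 1536 wells, 200 cells/uL seeded. Compounds: 23 nL, 24 h, 37 °C. Detection: luciferase reagent, luminescence at 12 min RT; decreased signal taken as cytotoxic.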
GLP1R ag – activates the human GLP-1 receptor | P43220 | HEK293 GLP-1R CRE-luciferase, luminescence, 4-6 h; cells express a hypersensitive GLP-1R form | Potency, µM (titrated, usually from 45.6 µM), inactives show at the top dose activation, usual class: activators | 380,000 compounds, 0.007% hits; further: potency means the concentration at half of the fitted maximal effect; % of control where 0% means no effect
Target sequence (P43220 whole entry, looked up): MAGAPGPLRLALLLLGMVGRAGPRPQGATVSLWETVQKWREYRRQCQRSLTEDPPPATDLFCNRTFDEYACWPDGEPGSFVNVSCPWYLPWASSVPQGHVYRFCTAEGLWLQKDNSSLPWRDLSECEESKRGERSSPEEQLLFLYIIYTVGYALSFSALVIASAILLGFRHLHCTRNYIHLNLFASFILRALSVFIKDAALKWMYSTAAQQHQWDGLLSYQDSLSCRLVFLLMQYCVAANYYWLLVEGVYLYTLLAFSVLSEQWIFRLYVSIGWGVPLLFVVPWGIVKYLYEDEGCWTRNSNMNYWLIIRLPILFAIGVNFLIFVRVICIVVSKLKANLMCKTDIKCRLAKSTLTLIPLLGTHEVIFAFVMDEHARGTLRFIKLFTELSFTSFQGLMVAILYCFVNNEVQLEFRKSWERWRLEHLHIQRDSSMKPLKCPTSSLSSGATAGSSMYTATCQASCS
PTHR1 ag – agonists of human PTHR1 parathyroid hormone receptor. 410,000 compounds, 0.075% hits. HEK293 GP2 PTHR1 cells, GloSensor cAMP luminescence, 1 h. Q03431. AID 743266. Potency, µM (series often up to 115 µM), for inactives: at the top dose activation, actives largely listed as activators; further: potency means the concentration at half of the fitted maximal effect; nearly all actives have a fitted effect of over 55% in size
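HEK-293-derived GP2 cells expressing PTHR1 and a GloSensor cAMP reporter, 3,000/well, plated overnight, given luciferin plus IBMX (each 0.5 mM as added) for 1 h at 37 °C, then compound for 1 h at 37 °C. Luminescence was read after 15 min at room temperature.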
GLP-1R inv ag – GLP-1 receptor (human) inverse agonism. 410,000 compounds, 1.6% hits. Potency, µM (highest dose often 38.3 µM), for the others: top-dose activity change, negative = inhibition, actives largely listed as inhibitors. P43220. HEK293 GLP-1R CRE-luciferase, luminescence, 24 h; GLP-1R form is constitutively active; further: potency means the concentration at half of the fitted maximal effect; on the % scale 0 is the no-effect control and ±100 the full control effect; nearly all actives have a fitted effect of over 55% in size
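Constitutively active GLP-1R drives a cAMP-responsive luciferase in stably transfected HEK293 cells; test compounds are added after overnight (12 h) attachment and left 24 hr, and signal loss in luminescence marks inhibition.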
TSHR antagonist – human thyrotropin receptor antagonism; activity change, negative = inhibition, % at 11.5 µM; 330,000 compounds, 0.2% hits; TSHR-expressing cells, TSH-stimulated cAMP HTRF, 2 h; stronger effect = lower value; P16473;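 active means activity change below a set negative limit, meaning inhibition stronger than a set level, cut at about -70% in these data; inconclusive means activity change between two set negative limits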; further: on the % scale 0 is the no-effect control and ±100 the full control effect
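TSHR-expressing cells were treated with compounds, then stimulated with TSH at EC80 (4nM final) for 2 hours at 37 deg C. Cellular cAMP was measured by HTRF competition between lysate cAMP and cAMP-d2 for a cryptate-labelled anti-cAMP antibody.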
* hit, by the source's call; i = inactive; ? = inconclusive; · = not tested or not shown; [ ] = dose if it differs, or a comment. Unless noted, the call rests on the fitted dose curve; in most records, active means well fitted curve in the direction sought with a large enough effect; inconclusive means small, poorly fitted or top-dose-only effect, or another doubt; inactive means no such curve, though single readings can be large; an effect the other way counts as inactive or inconclusive.

SMILES | HEK293 tox | GLP1R ag | PTHR1 ag | GLP-1R inv ag | TSHR antagonist
COCCNCCOc1ccc(C(C)(C)c2ccccc2)cc1 | -4.7% | 9.0% | -4.5% | 10µM* | 10.2
CCCN(CCC)c1nc(NC2CCN(C(=O)OCC)CC2)nc(OC)n1 | ? | 7.9% | -27.6% | 2.82µM* | -11.9
Cc1nc2ccc(NC(=O)c3cccc(S(=O)(=O)N(C)c4ccccc4)c3)cc2s1 | ? | -32.1% | -32.6% | 5.62µM* | -40.4
Cc1ccc(N(CCC#N)C(=O)CCl)cc1C | ? | -1.1% | -4.0% | 2.82µM* | 6.0
Oc1ccc(N=Nc2nc(-c3ccccc3)c(-c3ccccc3)[nH]2)cc1 | 10µM* | -1.4% | i | 5.62µM* | -18.3
Cc1cc(C)cc(NC(=O)CCCn2c3ccccc3c(=O)c3ccccc32)c1 | 74.6% | · | i | 3.55µM* | ·
COc1cccc(CNC(=O)c2cc3c(-c4ccccc4F)nn(C)c3s2)c1 | -2.7% | · | i | ? | ·
CCC(=C(c1ccc(OC)cc1)c1ccc(OC)cc1)c1cn(CC(O)CN2CCN(C)CC2)c2ccccc12 (centres undefined) | ? | -22.5% | i | 10µM* | 14.5
CCN(CC)C(=O)c1ccc(NC(=O)COc2ccc(-c3nn(C)c(=O)c4ccccc34)cc2)cc1 | 6.9% | 12.7% | -32.3% | 140.5% | 15.0
CCC(=O)O[C@@](Cc1ccccc1)(c1ccccc1)[C@H](C)CN(C)C | · | -6.6%[96 µM] | · | · | ·
CCc1ccccc1NC(=O)C1CCCN(c2ncnc3onc(C)c23)C1 (centres undefined) | 8.0% | · | -66.0% | 9.8% | ·
C[C@H](N)C(=O)c1ccccc1 | · | 9.9% | · | · | ·
Cc1ccsc1C(=O)C1CCCN(Cc2cccc(-n3cccn3)c2)C1 (centres undefined) | 4.3% | 21.2% | -0.2% | 7.94µM* | 9.9
C=CCC1=C(C)C(OC(=O)C2C(C=C(C)C)C2(C)C)CC1=O (centres undefined) | · | -0.2%[96 µM] | · | · | ·
O=c1[nH]c(=S)n(CCC2=CCCCC2)c(O)c1C=NC1CCN(Cc2ccccc2)CC1 | -1.0% | -14.0% | -18.5%[57.5 µM] | 54.4% | 10.0
C[C@@H]1CN([C@H](C)CO)C(=O)Cc2cc(NC(=O)Nc3ccccc3)ccc2O[C@@H]1CN(C)Cc1ccc2c(c1)OCO2 | ? | -10.1% | -84.3% | ? | 4.6
COc1ccccc1C(=O)Nc1ccc2nc(SCC(=O)N3CCCc4ccccc43)sc2c1 | -13.1% | · | i | ? | ·
Cc1ccsc1C(=O)C1CCCN(Cc2ccc(-n3cccn3)cc2)C1 (centres undefined) | -14.0% | 5.8% | -17.5% | 10µM* | 7.2
CCCCn1c(=N)n(CC(O)COc2ccccc2)c2ccccc21 (centres undefined) | ? | 2.1% | -13.7% | 8.91µM* | 7.2
O=P(Nc1cccc(F)c1)(Oc1ccccc1F)Oc1ccccc1F | -18.5% | 10.7% | i | 11.2µM* | -0.1
COc1nc(NC2CCCCC2)nc(NC(C)(C)C)n1 | 4.2% | ? | -25.6% | ? | ·
C[C@@H]1CN([C@H](C)CO)S(=O)(=O)c2ccc(C#Cc3ccccc3F)cc2O[C@H]1CN(C)C(=O)c1ccc2c(c1)OCO2 | ? | 0.6% | -24.1% | ? | ·
C=CCC1(O)CCC2C3CCC4=CC(=O)CCC4=C3C=CC21C (centres undefined) | · | 15.8% | · | · | ·
Cc1ccc(Cl)cc1N1CCN(C(=O)C2CCCN(S(=O)(=O)c3ccc(Br)s3)C2)CC1 (centres undefined) | 3.2% | · | -23.0% | ? | ·
CC(C)(C)OC(=O)[C@H](Cc1ccccc1)NC(=O)c1nc[nH]c1C(=O)NC1CCN(C(=O)OC(C)(C)C)CC1 | ? | -3.8% | -48.9% | 10µM* | -19.3
SMILES | HEK293 tox | GLP1R ag | PTHR1 ag | GLP-1R inv ag | TSHR antagonist
Cc1ccc(S(=O)(=O)NCCC(=O)Nc2ccc(Cl)cc2C(=O)c2ccccc2)cc1 | 11.2% | 8.2% | -16.4% | 11.2µM* | 1.2
CN(CC(=O)Nc1cccc(F)c1)CC(=O)Nc1cccc(S(=O)(=O)N(C)c2ccccc2)c1 | ? | -7.7% | -24.6% | ? | ·
O=C(NN=Cc1ccc(N(CCCl)CCCl)cc1)C(=O)c1c[nH]c2ccccc12 | -2.5% | 6.3% | i | 5.62µM* | ·
COc1ccc(CCNC(=O)c2ccc3c(c2)N=C(C)c2cc(C)ccc2S3)cc1OC | -16.6% | 1.1% | i | ? | ·
CCOC(=O)C(O)(c1ccc(NC(=S)NC(=O)c2ccc(Cl)cc2Cl)c(C)c1)C(F)(F)F (centres undefined) | ? | 0.4% | -29.2% | 3.98µM* | -15.0
C[N+](C)(C)CCOC(=O)C(O)(c1ccccc1)c1ccccc1 | · | 0.5% | · | · | ·
CCOc1ccc(NC(=O)CN(c2ccc([N+](=O)[O-])cc2)S(=O)(=O)c2ccccc2)cc1 | ? | ? | -16.1% | 3.98µM* | -5.4
CCCc1cc(C(=O)Nc2c(C)nn(Cc3ccc(Cl)c(Cl)c3)c2C)no1 | ? | · | -46.1% | 10µM* | ·
COc1cccc(C(=O)C2CCCN(Cc3cccc(C)n3)C2)c1 (centres undefined) | ? | 4.0% | -21.7% | ? | 23.2
C[C@@H]1[C@H](O)[C@@H](C)C=CC=CCCC=CC=CC=CC=C[C@H](O[C@H]2O[C@@H](C)[C@H](O)[C@@H](N)[C@@H]2O)CC2O[C@](O)(C[C@@H](O)[C@H](O)CC[C@@H](O)C[C@@H](O)C[C@@H](O)CC(=O)O[C@H]1C)C[C@H](O)[C@H]2C(=O)O | · | 5.9% | · | · | ·
COCc1cc(C)nc(SCC(=O)Nc2nc(C)cs2)c1C#N | 355.0% | 8.4% | -2.7% | ? | 13.7
COc1cc(C(=O)NCCSc2c(-c3ccccc3)[nH]c3ccccc23)cc(OC)c1OC | 1.6% | · | i | ? | ·
c1ccc(N2CCN(c3ncnc4c3nc3n4CCCCC3)CC2)cc1 | -7.9% | 2.4% | -36.3% | -8.4% | ·
Cc1cccc(-c2cc3nc(-c4ccccc4)cc(N4CCC5(CC4)OCCO5)n3n2)c1 | 113.3% | 0.5% | i | 10µM* | -4.8
O=C1[O][Sb-]23[O]C(=O)C([O]2)C2[O][Sb-]4([O]C(=O)C([O]4)C1[O]3)[O]C2=O | · | 2.1% | · | · | ·
Nc1cc(Cl)c2nonc2c1[N+](=O)[O-] | 8.91µM* | -31.2% | -20.1% | ? | ?
Cc1cc(C)n(-c2ccc(NN=C(C#N)C#N)cc2)n1 | ? | -9.9% | -28.2% | ? | -29.4
CN1C2CCC1CC(OC(=O)c1ccc([N+](=O)[O-])cc1)C2 (centres undefined) | 6.8% | -4.4% | i | 3.98µM* | 8.4
CCN(CC)CCNC(=O)c1cc2c(-c3ccc(Cl)cc3)nn(C)c2s1 | ? | -7.4% | -6.0% | 5.62µM* | 3.2
COc1c(C)cc(C(=O)C2CCCN(Cc3cccc(C)n3)C2)cc1C (centres undefined) | -18.7% | -5.3% | -1.7% | 8.91µM* | -10.6
C[C@@H]1CN([C@H](C)CO)C(=O)c2c(c3ccccc3n2C)-c2ccccc2CO[C@H]1CN(C)Cc1ccc(C(F)(F)F)cc1 | ? | -3.5% | -24.6% | 5.01µM* | ·
